In the supplement of paper PMC9492666:
Where a name gives a salt, the structure may show the parent alone.
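Further: viability read by CCK-8 kit in 96-well plates, part of a combination screen pairing lipid-metabolism-targeting compounds with erastin.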

These compounds were tested on MDA-MB-231 (assay: relative cell viability, compound + erastin, vs DMSO (fraction of DMSO control); higher = less growth inhibition). Details: 72 h.
`CCc1c(C(=O)C(N)=O)c2c(OCC(=O)O)cccc2n1Cc1ccccc1` [Varespladib] + CCOc1ccccc1-n1c(C(C)N2CCN(C(=O)COc3ccc(Cl)cc3)CC2)nc2ccccc2c1=O [erastin] was tested, and the relative cell viability was 0.652.
For `CN1CC(O)C2=C/C(=N/NC(N)=O)C(=O)C=C21` (stereo not drawn) [Carbazochrome] + CCOc1ccccc1-n1c(C(C)N2CCN(C(=O)COc3ccc(Cl)cc3)CC2)nc2ccccc2c1=O [erastin], the relative cell viability was 0.682.
`CC(=O)c1c(C)cc2cccc(O)c2c1O` [Nepodin] + CCOc1ccccc1-n1c(C(C)N2CCN(C(=O)COc3ccc(Cl)cc3)CC2)nc2ccccc2c1=O [erastin] was tested, and the relative cell viability was 0.766.
With `O=C(Oc1ccc([N+](=O)[O-])cc1)N1CCN(Cc2cccc(Oc3ccccc3)c2)CC1` + CCOc1ccccc1-n1c(C(C)N2CCN(C(=O)COc3ccc(Cl)cc3)CC2)nc2ccccc2c1=O [erastin] the relative cell viability was 0.312.
`CN1CCN(c2ccc(/C=C(\C#N)c3ccccc3Br)cc2)CC1` [DG172 (dihydrochloride)] + CCOc1ccccc1-n1c(C(C)N2CCN(C(=O)COc3ccc(Cl)cc3)CC2)nc2ccccc2c1=O [erastin] showed a relative cell viability of 0.608.
With `CCOP(=O)(OCC)C(=Cc1cc(C(C)(C)C)c(O)c(C(C)(C)C)c1)P(=O)(OCC)OCC` + CCOc1ccccc1-n1c(C(C)N2CCN(C(=O)COc3ccc(Cl)cc3)CC2)nc2ccccc2c1=O [erastin] the relative cell viability was 0.648.
`Cc1nc2ccc(C(=O)N3CCC4(CC3)CC(=O)c3c(cnn3C(C)C)C4)cc2[nH]1` + CCOc1ccccc1-n1c(C(C)N2CCN(C(=O)COc3ccc(Cl)cc3)CC2)nc2ccccc2c1=O [erastin] was tested, and the relative cell viability was 0.733.
`CCCCCCCCCCC[C@@H](C[C@@H]1OC(=O)[C@H]1CCCCCC)OC(=O)[C@H](CC(C)C)NC=O` [Orlistat] + CCOc1ccccc1-n1c(C(C)N2CCN(C(=O)COc3ccc(Cl)cc3)CC2)nc2ccccc2c1=O [erastin] gave a relative cell viability of 0.52.
With `O=C(NN1CCCCC1)c1nn(-c2ccc(Cl)cc2Cl)c(-c2ccc(C#Cc3ccc(C(F)(F)F)cc3)s2)c1CNS(=O)(=O)N1CCCC1` + CCOc1ccccc1-n1c(C(C)N2CCN(C(=O)COc3ccc(Cl)cc3)CC2)nc2ccccc2c1=O [erastin] the relative cell viability was 0.395.
`CCCCCCCCCCCCCCOc1ccc(C(=O)O)o1` + CCOc1ccccc1-n1c(C(C)N2CCN(C(=O)COc3ccc(Cl)cc3)CC2)nc2ccccc2c1=O [erastin] was tested, and the relative cell viability was 0.696.
With `Cc1c(C(=O)NN2CCOCC2)nn(-c2ccc(Cl)cc2Cl)c1-c1ccc(I)cc1` + CCOc1ccccc1-n1c(C(C)N2CCN(C(=O)COc3ccc(Cl)cc3)CC2)nc2ccccc2c1=O [erastin] the relative cell viability was 0.325.
Work on `CSc1ccc(C(=O)/C=C/c2cc(C)c(OC(C)(C)C(=O)O)c(C)c2)cc1` [Elafibranor] + CCOc1ccccc1-n1c(C(C)N2CCN(C(=O)COc3ccc(Cl)cc3)CC2)nc2ccccc2c1=O [erastin] yielded a relative cell viability of 0.602.
`O=C(c1c2ccccc2cc2ccccc12)N1CCC(N2CCC[C@@H](C(=O)N3CCOCC3)C2)CC1` + CCOc1ccccc1-n1c(C(C)N2CCN(C(=O)COc3ccc(Cl)cc3)CC2)nc2ccccc2c1=O [erastin] gave a relative cell viability of 0.483.
Compound `CN(C)C(=N)NC(=N)N` [Metformin hydrochloride] + CCOc1ccccc1-n1c(C(C)N2CCN(C(=O)COc3ccc(Cl)cc3)CC2)nc2ccccc2c1=O [erastin] has a relative cell viability of 1.03.
`C[C@H](CCOc1cccc(CC(=O)O)c1)N(Cc1cccc(C(F)(F)F)c1Cl)CC(c1ccccc1)c1ccccc1` [RGX-104 free Acid] + CCOc1ccccc1-n1c(C(C)N2CCN(C(=O)COc3ccc(Cl)cc3)CC2)nc2ccccc2c1=O [erastin] showed a relative cell viability of 0.488.
With `O=C(c1ccc(-c2nc3ccc(F)cc3o2)cc1)N1CCN(C(=O)C2(O)CC2)CC1` + CCOc1ccccc1-n1c(C(C)N2CCN(C(=O)COc3ccc(Cl)cc3)CC2)nc2ccccc2c1=O [erastin] the relative cell viability was 0.823.
`CCOC(=O)N1c2ccc(C(F)(F)F)cc2[C@@H](N(Cc2cc(C(F)(F)F)cc(C(F)(F)F)c2)C(=O)OC)C[C@H]1CC` [Torcetrapib] + CCOc1ccccc1-n1c(C(C)N2CCN(C(=O)COc3ccc(Cl)cc3)CC2)nc2ccccc2c1=O [erastin] gave a relative cell viability of 0.823.
Work on `CCCCCC=CC(=O)CCc1ccc(O)c(OC)c1` [6-Shogaol] + CCOc1ccccc1-n1c(C(C)N2CCN(C(=O)COc3ccc(Cl)cc3)CC2)nc2ccccc2c1=O [erastin] yielded a relative cell viability of 0.559.
